Among the test systems are SR leukemia; RPMI-8226 leukemia; OVCAR-8 ovarian; OVCAR-5 ovarian; OVCAR-4 ovarian; SK-OV-3 ovarian; IGROV1 ovarian; OVCAR-3 ovarian; HS 578T breast; NCI/ADR-RES ovarian.
Test in all cases: NCI-60 one-dose screen, 48 h (100 = growth as untreated, 0 = no growth, -100 = all killed)
Holding throughout (conditions): 10 µM unless noted

Several values for one entry are separate records, joined by “and”; a condition that tells them apart may be missing. Equal entries are not always repeated. This is part of a sample that, as a whole, favours compounds with a hit. Of some 83,000 tested, about 20% had one in any assay.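 Method: cells in 96-well plates; compound added at one concentration; 48 h incubation; percent growth measured; values under 10 scored active.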 Activity calls are given as the source filed them.

For the molecule `COC1C(OC(N)=O)C(O)C(Oc2ccc3c(O)c(NC(=O)c4ccc(O)c(CC=C(C)C)c4)c(=O)oc3c2C)OC1(C)C` (stereo not given), the growth in the test with SR leukemia is 84% (inactive) and 80% (inactive); in the test on RPMI-8226 leukemia it was 99.5% (inactive) and 80.1% (inactive); with OVCAR-8 ovarian, 103% (inactive); with OVCAR-5 ovarian it was 86.8% (inactive) and 91.4% (inactive); with OVCAR-4 ovarian it was 111% (inactive) and 98.9% (inactive); in the test with SK-OV-3 ovarian it was 112% (inactive) and 121% (inactive). Besides, the growth in the test on IGROV1 ovarian was 137% (inactive) and 129% (inactive); in the test with OVCAR-3 ovarian, 97.3% (inactive) and 90.6% (inactive); in the test on HS 578T breast, 89.4% (inactive) and 102% (inactive); in the test with NCI/ADR-RES ovarian, 106% (inactive) and 97.1% (inactive).
For `Clc1ccc2c(c1)N(C1CCCN(Cc3ccccc3)C1)c1ccccc1S2` (stereo not given), the growth in the test with SR leukemia is 16.1% (inactive); in the test with RPMI-8226 leukemia it was 25.9% (inactive); in the test on OVCAR-8 ovarian, 37.9% (inactive); in the test with OVCAR-5 ovarian it was 73.4% (inactive); in the test on OVCAR-4 ovarian, 79.9% (inactive); in the test on SK-OV-3 ovarian, 26.8% (inactive). Besides, the growth is 43.8% (inactive) with IGROV1 ovarian, 53.3% (inactive) in the test with OVCAR-3 ovarian, 14.4% (inactive) with HS 578T breast and 24.8% (inactive) with NCI/ADR-RES ovarian.
Take `O=C(O)C(Cc1ccc(OS(=O)(=O)Cc2ccccc2)cc1)NS(=O)(=O)Cc1ccccc1` (stereo not given): the growth was 100% (inactive) and 85.8% (inactive) with SR leukemia; 110% (inactive) and 102% (inactive) with RPMI-8226 leukemia; 105% (inactive) with OVCAR-8 ovarian; 123% (inactive) and 112% (inactive) in the test with OVCAR-5 ovarian; 99.8% (inactive) and 109% (inactive) with OVCAR-4 ovarian; 112% (inactive) and 120% (inactive) in the test with SK-OV-3 ovarian. The growth was 106% (inactive) and 121% (inactive) in the test with IGROV1 ovarian; 111% (inactive) and 109% (inactive) with OVCAR-3 ovarian; 106% (inactive) in the test on HS 578T breast; 105% (inactive) and 112% (inactive) with NCI/ADR-RES ovarian.
`O=[N+]([O-])c1cccc2ccc(N/N=C/c3ccccc3O)nc12`: the growth was 60.4% (inactive) with SR leukemia; 6.55% (active) and 93.4% (inactive) with RPMI-8226 leukemia; 91.9% (inactive) and 95% (inactive) with OVCAR-8 ovarian; 113% (inactive) and 116% (inactive) in the test with OVCAR-5 ovarian; 93.3% (inactive) and 100% (inactive) with OVCAR-4 ovarian; 108% (inactive) and 111% (inactive) in the test on SK-OV-3 ovarian. For the same molecule, the growth in the test with IGROV1 ovarian is -10.5% (active); in the test on OVCAR-3 ovarian, 40.5% (inactive) and 101% (inactive); in the test with HS 578T breast, 83.6% (inactive) and 98.7% (inactive); in the test on NCI/ADR-RES ovarian it was 59% (inactive) and 106% (inactive).
As to `NC(=O)Cc1nc(O)cc(=O)[nH]1`, the growth with SR leukemia was 93.5% (inactive); with RPMI-8226 leukemia it was 85.2% (inactive); in the test on OVCAR-8 ovarian, 93.8% (inactive); with OVCAR-5 ovarian, 109% (inactive); in the test with OVCAR-4 ovarian, 113% (inactive); in the test on SK-OV-3 ovarian, 89.7% (inactive). The growth with IGROV1 ovarian was 109% (inactive); in the test on OVCAR-3 ovarian, 109% (inactive); in the test with HS 578T breast it was 91.9% (inactive); with NCI/ADR-RES ovarian, 115% (inactive).
Take `CCOC(C)=N`: the growth in the test on SR leukemia was 87.4% (inactive); with RPMI-8226 leukemia it was 92.7% (inactive); in the test on OVCAR-8 ovarian, 109% (inactive); with OVCAR-5 ovarian it was 102% (inactive); with OVCAR-4 ovarian it was 100% (inactive); in the test with SK-OV-3 ovarian it was 97% (inactive). Also, the growth is 151% (inactive) in the test with IGROV1 ovarian, 110% (inactive) with OVCAR-3 ovarian, 150% (inactive) in the test on HS 578T breast and 109% (inactive) with NCI/ADR-RES ovarian.
Take `CC(C)(C)OC(=O)NCCc1ccc(N)cc1`: the growth in the test on SR leukemia is 99.5% (inactive); in the test with RPMI-8226 leukemia, 91.4% (inactive); in the test with OVCAR-8 ovarian, 104% (inactive); with OVCAR-5 ovarian, 111% (inactive); with OVCAR-4 ovarian it was 98.8% (inactive); with SK-OV-3 ovarian, 101% (inactive). The growth was 104% (inactive) in the test with IGROV1 ovarian, 106% (inactive) in the test on OVCAR-3 ovarian, 96% (inactive) in the test with HS 578T breast and 99.2% (inactive) in the test with NCI/ADR-RES ovarian.
Consider `COc1ccc(CCNC(=S)NN)cc1OC`, for which the growth with SR leukemia was 104% (inactive); in the test with RPMI-8226 leukemia it was 99% (inactive); in the test with OVCAR-8 ovarian, 103% (inactive); in the test on OVCAR-5 ovarian it was 104% (inactive); with OVCAR-4 ovarian it was 99.3% (inactive); with SK-OV-3 ovarian, 121% (inactive). Also, the growth with IGROV1 ovarian is 107% (inactive); with OVCAR-3 ovarian it was 108% (inactive); with HS 578T breast it was 102% (inactive); in the test on NCI/ADR-RES ovarian it was 102% (inactive).
`COc1ccc(S(=O)(=O)c2ccc(F)cc2)cc1`: the growth was 87.4% (inactive) in the test with SR leukemia; 80.7% (inactive) in the test on RPMI-8226 leukemia; 97.3% (inactive) in the test with OVCAR-8 ovarian; 99.9% (inactive) in the test on OVCAR-5 ovarian; 100% (inactive) in the test with OVCAR-4 ovarian; 108% (inactive) in the test with SK-OV-3 ovarian. For the same molecule, the growth with IGROV1 ovarian was 120% (inactive); with OVCAR-3 ovarian it was 107% (inactive); in the test on HS 578T breast it was 93.9% (inactive); in the test on NCI/ADR-RES ovarian, 95.3% (inactive).
In the case of `Nc1[nH][nH]c(=O)c1N=Nc1ccccc1`, the growth with SR leukemia is 125% (inactive) and 98.6% (inactive); in the test on RPMI-8226 leukemia, 110% (inactive); in the test on OVCAR-8 ovarian it was 102% (inactive) and 108% (inactive); with OVCAR-5 ovarian, 101% (inactive) and 109% (inactive); with OVCAR-4 ovarian it was 99.6% (inactive); in the test with SK-OV-3 ovarian, 101% (inactive) and 107% (inactive). Further, the growth in the test on IGROV1 ovarian is 109% (inactive) and 104% (inactive); in the test on OVCAR-3 ovarian, 106% (inactive) and 111% (inactive); in the test with HS 578T breast, 107% (inactive) and 130% (inactive); in the test with NCI/ADR-RES ovarian it was 106% (inactive) and 105% (inactive).
On to `O=[N+]([O-])c1ccc(NC(c2ccccc2)c2ccc3cccnc3c2O)cc1` (stereo not given), for which the growth in the test with SR leukemia was 6.12% (active); in the test on RPMI-8226 leukemia, 22% (inactive); in the test on OVCAR-8 ovarian, 17% (inactive); in the test on OVCAR-5 ovarian, 58.9% (inactive); with OVCAR-4 ovarian, 22.2% (inactive); in the test on SK-OV-3 ovarian, 34.9% (inactive). The growth with IGROV1 ovarian is 10.9% (inactive); with OVCAR-3 ovarian, 30.7% (inactive); with HS 578T breast it was 35.6% (inactive); in the test with NCI/ADR-RES ovarian, 11.7% (inactive).
Consider `O=C1C=CC(n2cc(F)c(=O)[nH]c2=O)O1` (stereo not given), for which the growth in the test on SR leukemia is 13.1% (inactive); in the test with RPMI-8226 leukemia, 62% (inactive); with OVCAR-8 ovarian it was 62.3% (inactive); in the test on OVCAR-5 ovarian, 128% (inactive); with OVCAR-4 ovarian it was 74.9% (inactive); in the test on SK-OV-3 ovarian, 68.2% (inactive). Further, the growth is 103% (inactive) in the test with IGROV1 ovarian, 57.5% (inactive) with OVCAR-3 ovarian, 90.9% (inactive) in the test with HS 578T breast and 85.1% (inactive) with NCI/ADR-RES ovarian.
Consider `CCOC(=O)c1ccc(C(=N)N)cc1`, for which the growth was 103% (inactive) in the test with SR leukemia; 89.7% (inactive) in the test on RPMI-8226 leukemia; 105% (inactive) in the test on OVCAR-8 ovarian; 120% (inactive) in the test on OVCAR-5 ovarian; 107% (inactive) in the test on OVCAR-4 ovarian; 108% (inactive) in the test with SK-OV-3 ovarian. The growth is 107% (inactive) in the test on IGROV1 ovarian, 102% (inactive) in the test on OVCAR-3 ovarian, 73.8% (inactive) in the test on HS 578T breast and 100% (inactive) with NCI/ADR-RES ovarian.

(Values after PubChem BioAssay (NCI).)
